In all, about 110,000 compounds were measured (“z-score”: median about -0.1, highest 2% from about 2 on). The sample holds the highest values, similar compounds and a random draw of the others, so the mix is not that of the screen. Calls of active or inactive are those of the source.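 Rule for the calls: active = z-score in the third read window above 3 or below -3; inactive = the rest.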

This assay deals with Metabotropic glutamate receptor 8 (Rattus norvegicus) (UniProt P70579). Briefly: rat mGluR8 modulators via GIRK flux, primary screen, cell-based, thallium flux, HTS (AID 488969). The conditions noted are these: HEK293 rat mGluR8, GIRK (G protein-gated inwardly rectifying potassium channel) thallium flux, FluoZin2; at 10 µM; stronger effect = higher value; submaximal glutamate (EC20) added with thallium.
Metabotropic glutamate receptor 8 (Rattus norvegicus), sequence (P70579 whole entry, looked up): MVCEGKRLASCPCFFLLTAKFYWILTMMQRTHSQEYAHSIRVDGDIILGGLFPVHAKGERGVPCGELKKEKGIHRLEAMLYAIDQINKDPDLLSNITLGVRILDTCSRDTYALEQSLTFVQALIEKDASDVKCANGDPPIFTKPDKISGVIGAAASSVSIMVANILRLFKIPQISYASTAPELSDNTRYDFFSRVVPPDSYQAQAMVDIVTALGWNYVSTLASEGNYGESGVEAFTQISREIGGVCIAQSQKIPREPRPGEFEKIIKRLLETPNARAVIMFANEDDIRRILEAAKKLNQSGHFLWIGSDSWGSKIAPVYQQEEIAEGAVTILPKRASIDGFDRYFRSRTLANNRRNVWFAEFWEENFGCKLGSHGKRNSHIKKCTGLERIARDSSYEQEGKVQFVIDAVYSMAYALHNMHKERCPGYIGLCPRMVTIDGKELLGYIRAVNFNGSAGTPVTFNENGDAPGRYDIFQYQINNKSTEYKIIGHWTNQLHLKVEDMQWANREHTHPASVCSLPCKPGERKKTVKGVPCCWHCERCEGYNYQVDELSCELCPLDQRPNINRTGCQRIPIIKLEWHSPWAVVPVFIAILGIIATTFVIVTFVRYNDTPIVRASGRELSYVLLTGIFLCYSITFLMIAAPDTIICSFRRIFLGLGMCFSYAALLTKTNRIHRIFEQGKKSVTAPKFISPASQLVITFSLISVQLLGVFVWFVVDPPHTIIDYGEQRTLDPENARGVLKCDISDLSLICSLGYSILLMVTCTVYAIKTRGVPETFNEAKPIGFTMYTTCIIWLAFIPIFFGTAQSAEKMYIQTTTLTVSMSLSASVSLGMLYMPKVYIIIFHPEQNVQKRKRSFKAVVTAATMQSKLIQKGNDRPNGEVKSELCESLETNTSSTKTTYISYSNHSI
On to `C/C(=N\NS(=O)(=O)c1ccc(C)cc1)c1ccc(Br)s1`, for which the z-score amounted to -0.207.

`CN1CCN(C(=O)c2ccccc2N(Cc2ccccc2)S(=O)(=O)c2ccccc2)CC1` registered a z-score of -0.185.

For the compound `COn1c(=O)c(=O)n(O)c2ccccc21`, the z-score was found to be -0.141.

Turning to `Cc1ccc(C(=O)NN(C)c2nc3ccccc3nc2C(F)(F)F)cc1`, the z-score was 0.198.

Turning to `N#C/C(=C/c1cn(-c2ccccc2)nc1-c1cccc(S(=O)(=O)N2CCOCC2)c1)C(=O)NCc1ccco1`, the z-score was -0.112.

For the compound `Cc1ccccc1CN1C2=NCCCN2c2ccccc21`, the z-score is 3.26 (active).

Compound `NNC(=O)c1cnn(Cc2ccccc2)c1N` had a z-score of 0.0742.

`CCOC(=O)c1cc(-c2ccc(OC)cc2)nc2c1c(C)nn2CCC#N` yielded a z-score of -0.93.

Regarding `CCc1cc(C(=O)NNC(=S)Nc2cc(C)ccc2C)cs1`, the z-score is 6.35 (active).

In turn, `COC(=O)CSc1nc2nc(C)cc(C)n2n1` came in with a z-score of -0.251.

As to `O=C(O)C1(NS(=O)(=O)c2ccc(Cl)cc2)CCCCC1`, the z-score came to -0.168.

Take `COc1ccccc1-c1c(C#N)c(SCC(=O)N2CCCC2)nc(C)c1C(N)=O`: the z-score was 0.169.

Compound `CCOC(=O)c1ccc(COC(=O)c2nonc2N)cc1` showed a z-score of -0.0847.

As to `NC(=S)N=Nc1c(O)[nH]c2ccc(F)cc12`, the z-score was 1.48.

In turn, `CCOC(=O)c1ccc(NC(=O)CSc2nnc(-c3cccs3)n2C)cc1` yielded a z-score of -0.387.

For the compound `Cc1ccc(S(=O)(=O)N2CCN(c3ccc4nnc(-c5ccccc5)n4n3)CC2)cc1`, the z-score came to -0.183.

With `Cc1cc(C)c(C)c(S(=O)(=O)NNC(=O)c2cccc(S(=O)(=O)N3CCOCC3)c2)c1C`, the z-score is -0.174.

Compound `CCn1c(O)c(N=NC2=NC(=O)CS2)c2ccccc21` yielded a z-score of 0.217.

`CCOc1ccc(Cl)cc1CNCCNCCO` showed a z-score of 0.172.

`CCOC(=O)CSC1=Nc2ccccc2C2=NC(CC(=O)NCc3ccccc3)C(=O)N12` (stereo unspecified) gave a z-score of 2.91.

Take `O=C(C/C(=N\NC(=O)c1ccccc1Br)C(F)(F)F)c1cccs1`: the z-score is 0.65.

In the case of `Cc1ccc2c(c1)c(N=NC(N)=S)c(O)n2Cc1ccccc1`, the z-score came out at 2.88.

The compound `Cc1cccc(C)c1OCC(=O)N/N=C/c1cccn1C` yielded a z-score of -0.372.

With `CC(Oc1ccc(Cl)cc1Cl)C(=O)NC(=S)N1CCc2ccccc21` (stereo unspecified), the z-score is 12.9 (active).

Compound `COC(=O)CN(c1nc(C)cc(OC)n1)S(=O)(=O)c1ccccc1` showed a z-score of -0.5.

Compound `O=C(c1ccccc1CCc1ccccc1)N1CCN(c2ccccn2)CC1` displayed a z-score of 2.38.

`CC1=CC(C)(C)Nc2ccc(OC(=O)C(Cc3ccccc3)N3C(=O)c4ccccc4C3=O)cc21` (stereo unspecified) yielded a z-score of 1.05.

The compound `CCOC(=O)Nc1cc2c(cc1C(C)=O)OCO2` yielded a z-score of 0.657.

Compound `CCOc1ccc(NC(=O)Nc2ccc(N(C)C(C)=O)cc2)cc1` gave a z-score of 0.478.

Turning to `Cc1ccc(S(=O)(=O)NC(=NCC(=O)O)c2ccc(F)cc2)cc1`, the z-score is 0.317.

In turn, `CC(C)CNC(C(=O)Nc1ccc([N+](=O)[O-])cc1Br)c1ccccc1` (stereo unspecified) registered a z-score of -0.337.

For `CC1CN(Cc2cc(=O)[nH]c(C3CC3)n2)CC(C)O1` (stereo unspecified), the z-score was -0.155.

With `CCCn1c(SCC(N)=O)nc2c(c1=O)C1(CCCC1)Cc1ccccc1-2`, the z-score is -0.333.

In turn, `CCn1cc(C2=NOC(C(=O)Nc3ccccc3C(=O)OC)C2)c(C)n1` (stereo unspecified) displayed a z-score of -0.574.

`CN(C1CCCCC1)S(=O)(=O)c1ccc(S(=O)(=O)N2CCN(CCC#N)CC2)cc1` showed a z-score of 0.242.

The compound `CCC(=O)NC(=S)Nc1ccc(NC(=O)c2ccc(OC)cc2)cc1` came in with a z-score of -0.111.

In turn, `CC(C)CC(=O)NC(=S)NCCc1ccccc1` returned a z-score of 0.38.

As for `O=C(/C=C/c1ccc2c(c1)OCCCO2)c1ccccc1O`, the z-score was 0.562.

In the case of `c1ccc2c(c1)c1ccccc1n2CN1CCOCC1`, the z-score was -0.144.

Turning to `CC(C)=C1SC(N2CCN(c3cccc(C(F)(F)F)c3)CC2)=NC1=O`, the z-score was -0.205.

Take `c1ccc(-c2c(-c3ccccc3)n(Cc3ccco3)c3ncnc(NCCCn4ccnc4)c23)cc1`: the z-score worked out at 2.78.

Compound `CCCCn1c(NC(=S)Nc2ccccc2)nc2ccccc21` displayed a z-score of 2.55.

For the compound `O=C(COC(=O)CCCOc1ccc(Cl)cc1Cl)NCc1ccc(F)cc1`, the z-score is -0.191.

`Cc1sc(NC(=O)c2sc3nc4c(C)cccc4cc3c2N)c(C#N)c1C` came in with a z-score of 2.37.

`Cc1ccc(N(CC(=O)NCc2ccco2)S(=O)(=O)c2ccccc2)cc1` displayed a z-score of 0.374.

For `N=c1c2c(ncn1CCN1CCOCC1)Oc1ccc3ccccc3c1C2c1ccccc1` (stereo unspecified), the z-score is 4.03 (active).

In turn, `Cc1ccc(Cn2cc(S(=O)(=O)c3ccc(Cl)cc3)c(=O)c3cc(F)ccc32)cc1` returned a z-score of -0.041.

The compound `COc1cc(/C=N/NC(=O)COc2c(C)cc([N+](=O)[O-])cc2C)ccc1OC(=O)c1ccccc1` came in with a z-score of -0.81.

With `COc1ccc(Cl)cc1NC(=O)CS(=O)(=O)c1cccc2nsnc12`, the z-score was 0.107.

Consider `CCCCCc1ccc(S(=O)(=O)NCCc2ccncc2)cc1`, for which the z-score turned out to be 0.483.

As to `COc1ccc(Cc2nnc(N)s2)cc1`, the z-score was -0.0129.

Consider `CC1Cc2ccccc2N1C(=S)NC(=O)c1ccc(Cl)cc1Cl` (stereo unspecified), for which the z-score was 13.5 (active).

Compound `O=C(C1CCN(S(=O)(=O)c2cccnc2)CC1)N1CCCCC1` came in with a z-score of 0.487.

Compound `COn1c(SC(C)C)nc2ccccc2c1=O` returned a z-score of -0.948.

Take `CCNC(=S)N/N=C(\C)c1ccc(Cl)s1`: the z-score is 4.7 (active).

Take `FC(F)(F)c1cccc(NC(=S)NC2CCCC2)c1`: the z-score worked out at 1.26.

`O=C(Oc1ccc(Cl)c2cccnc12)c1ccco1` displayed a z-score of 0.951.

Compound `Cc1c(NC(=O)CSc2ccccn2)c(=O)n(-c2ccccc2)n1C` came in with a z-score of -0.147.

Turning to `CCc1ccc2c(c1)C1(NN=C(c3cccc4ccccc34)S1)C(=O)N2` (stereo unspecified), the z-score is 4.02 (active).

Turning to `O=C(CN1C(=O)NC2(CCCC2)C1=O)N1CCN(C(=O)c2ccco2)CC1`, the z-score is -1.15.

`COc1ccc(OC)c(-c2cc(C(F)(F)F)c3c(n2)sc2c(O)cc(=O)[nH]c23)c1` gave a z-score of -0.747.

The values are drawn from PubChem BioAssay AID488969 (Vanderbilt High Throughput Screening Facility, 2010).
